Values joined by “and” are separate entries in the source; they are usually repeats but may differ in a detail not shown here. Identical values can stand only once. About 2,000 (36%) of roughly 5,500 compounds were called active. Another 18% or so got no clear call; they are omitted. Rule as the data show it: active = normalized growth mostly below about 0.91 (no sharp cut-off); inconclusive = no clear call, values can overlap the other calls; inactive = mostly above about 0.92. Some of the results follow.
Test: chemical genetic growth profiling, strain panel (AID 1159580);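 also: tested at 20 µM; growth read once vehicle control cultures reached saturation at 30 °C; 1 = growth at the plate median or of vehicle wells; lower values mean less growth of the strain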
Details: growth OD

Measured: normalized growth

CCCN(CCC)C(=O)C(CCC(=O)O)NC(=O)c1ccccc1 (stereo unspecified)
inactive: S. cerevisiae deletion strains, locus YJR075W, strain HOC1, stronger effect = lower value 0.988 | S. cerevisiae deletion strains, locus YKL009W, strain mrt4, stronger effect = lower value 1.02 | S. cerevisiae deletion strains, locus YKL068W, stronger effect = lower value 0.975 | S. cerevisiae deletion strains, locus YKL085W, strain MDH1 (second series), stronger effect = lower value 0.987 | S. cerevisiae deletion strains, locus YKL085W, strain MDH1, stronger effect = lower value 0.987 | S. cerevisiae deletion strains, locus YKL160W, strain elf1, stronger effect = lower value 1.01 | S. cerevisiae deletion strains, locus YKL190W, strain CNB1, stronger effect = lower value 0.988 | S. cerevisiae deletion strains, locus YKR001C, strain vps1, stronger effect = lower value 0.995 | S. cerevisiae deletion strains, locus YKR026C, strain gcn3, stronger effect = lower value 0.974 | S. cerevisiae deletion strains, locus YKR091W, strain srl3, stronger effect = lower value 0.985 | S. cerevisiae deletion strains, locus YLL001W, strain dnm1, stronger effect = lower value 0.973 | S. cerevisiae deletion strains, locus YLL026W, stronger effect = lower value 0.993 | S. cerevisiae deletion strains, locus YLL041C, strain sdh2, stronger effect = lower value 0.982 | S. cerevisiae deletion strains, locus YLR027C, strain aat2, stronger effect = lower value 0.982 | S. cerevisiae deletion strains, locus YLR039C, strain RIC1, stronger effect = lower value 0.987 | S. cerevisiae deletion strains, locus YLR058C, strain SHM2, stronger effect = lower value 0.997 | S. cerevisiae deletion strains, locus YLR102C, strain apc9, stronger effect = lower value 0.986 | S. cerevisiae deletion strains, locus YLR113W, strain HOG1, stronger effect = lower value 0.96 | S. cerevisiae deletion strains, locus YLR221C, strain rsa3, stronger effect = lower value 0.988 | S. cerevisiae deletion strains, locus YLR258W, strain gsy2, stronger effect = lower value 0.973 | S. cerevisiae deletion strains, locus YLR262C, strain YPT6 (second series), stronger effect = lower value 0.968 | S. cerevisiae deletion strains, locus YLR262C, strain YPT6, stronger effect = lower value 0.998 | S. cerevisiae deletion strains, locus YLR268W, strain sec22, stronger effect = lower value 0.955 | S. cerevisiae deletion strains, locus YLR320W, strain mms22, stronger effect = lower value 0.987 | S. cerevisiae deletion strains, locus YLR330W, strain CHS5, stronger effect = lower value 0.995 | S. cerevisiae deletion strains, locus YLR342W, strain FKS1 (second series), stronger effect = lower value 1.08 | S. cerevisiae deletion strains, locus YLR342W, strain FKS1, stronger effect = lower value 0.989 | S. cerevisiae deletion strains, locus YLR357W, strain rsc2, stronger effect = lower value 0.964 | S. cerevisiae deletion strains, locus YLR370C, strain arc18, stronger effect = lower value 0.984 | S. cerevisiae deletion strains, locus YLR371W, strain rom2, stronger effect = lower value 0.986 | S. cerevisiae deletion strains, locus YLR384C, strain iki3, stronger effect = lower value 0.982 | S. cerevisiae deletion strains, locus YLR418C, strain cdc73, stronger effect = lower value 1 | S. cerevisiae deletion strains, locus YML016C, strain PPZ1, stronger effect = lower value 1.01 | S. cerevisiae deletion strains, locus YML032C, strain rad52, stronger effect = lower value 0.982 | S. cerevisiae deletion strains, locus YML120C, strain ndi1, stronger effect = lower value 0.988 | S. cerevisiae deletion strains, locus YML124C, strain tub3, stronger effect = lower value 0.988 | S. cerevisiae deletion strains, locus YMR058W, strain fet3, stronger effect = lower value 0.983 | S. cerevisiae deletion strains, locus YMR078C, strain ctf18, stronger effect = lower value 0.985 | S. cerevisiae deletion strains, locus YMR125W, strain sto1, stronger effect = lower value 0.975 | S. cerevisiae deletion strains, locus YMR129W, stronger effect = lower value 1 | S. cerevisiae deletion strains, locus YMR205C, strain PFK2, stronger effect = lower value 0.992 | S. cerevisiae deletion strains, locus YMR223W, strain ubp8, stronger effect = lower value 1.02 | S. cerevisiae deletion strains, locus YMR231W, strain pep5, stronger effect = lower value 0.976 | S. cerevisiae deletion strains, locus YMR263W, strain SAP30, stronger effect = lower value 0.99 and 1.01 | S. cerevisiae deletion strains, locus YMR307W, strain GAS1, stronger effect = lower value 1.06 and 0.989 | S. cerevisiae deletion strains, locus YNL067W, strain RPL9B, stronger effect = lower value 0.982 | S. cerevisiae deletion strains, locus YNL071W, strain lat1, stronger effect = lower value 1 | S. cerevisiae deletion strains, locus YNL128W, strain TEP1, stronger effect = lower value 0.983 | S. cerevisiae deletion strains, locus YNL153C, strain GIM3, stronger effect = lower value 1 and 1.01 | S. cerevisiae deletion strains, locus YNL175C, strain NOP13, stronger effect = lower value 1.01 | S. cerevisiae deletion strains, locus YNL183C, strain NPR1, stronger effect = lower value 0.933 | S. cerevisiae deletion strains, locus YNL197C, strain WHI3, stronger effect = lower value 1.08 | S. cerevisiae deletion strains, locus YNL209W, strain ssb2, stronger effect = lower value 0.979 | S. cerevisiae deletion strains, locus YNL224C, strain SQS1, stronger effect = lower value 1 | S. cerevisiae deletion strains, locus YNL233W, strain BNI4, stronger effect = lower value 0.989 | S. cerevisiae deletion strains, locus YNL248C, strain rpa49, stronger effect = lower value 0.948 | S. cerevisiae deletion strains, locus YNL250W, strain rad50, stronger effect = lower value 0.982 | S. cerevisiae deletion strains, locus YNL271C, strain bni1, stronger effect = lower value 0.988 | S. cerevisiae deletion strains, locus YNL298W, strain CLA4, stronger effect = lower value 0.998 | S. cerevisiae deletion strains, locus YNL307C, strain MCK1, stronger effect = lower value 0.996 | S. cerevisiae deletion strains, locus YNL322C, strain KRE1 (second series), stronger effect = lower value 0.99 | S. cerevisiae deletion strains, locus YNL322C, strain KRE1, stronger effect = lower value 0.982 and 1.01 | S. cerevisiae deletion strains, locus YNR049C, strain mso1, stronger effect = lower value 0.968 | S. cerevisiae deletion strains, locus YNR052C, strain pop2, stronger effect = lower value 0.991 | S. cerevisiae deletion strains, locus YOL006C, strain TOP1, stronger effect = lower value 0.957 | S. cerevisiae deletion strains, locus YOL012C, strain htz1 1.01 | S. cerevisiae deletion strains, locus YOL147C, strain pex11, stronger effect = lower value 0.995 | S. cerevisiae deletion strains, locus YOR001W, strain rrp6, stronger effect = lower value 0.984 | S. cerevisiae deletion strains, locus YOR061W, strain CKA2, stronger effect = lower value 1.01 | S. cerevisiae deletion strains, locus YOR069W, strain VPS5, stronger effect = lower value 0.997 | S. cerevisiae deletion strains, locus YOR070C, strain gyp1, stronger effect = lower value 0.99 | S. cerevisiae deletion strains, locus YOR080W, strain dia2, stronger effect = lower value 0.969 | S. cerevisiae deletion strains, locus YOR083W, strain WHI5 (second series), stronger effect = lower value 1.01 | S. cerevisiae deletion strains, locus YOR083W, strain WHI5, stronger effect = lower value 0.98 | S. cerevisiae deletion strains, locus YOR106W, strain vam3, stronger effect = lower value 0.975 | S. cerevisiae deletion strains, locus YOR136W, strain idh2, stronger effect = lower value 0.989 | S. cerevisiae deletion strains, locus YOR144C, strain elg1, stronger effect = lower value 0.977 | S. cerevisiae deletion strains, locus YOR184W, strain ser1, stronger effect = lower value 0.993 | S. cerevisiae deletion strains, locus YOR231W, strain MKK1, stronger effect = lower value 0.978 | S. cerevisiae deletion strains, locus YOR265W, strain rbl2, stronger effect = lower value 0.987 | S. cerevisiae deletion strains, locus YOR270C, strain vph1, stronger effect = lower value 0.919 | S. cerevisiae deletion strains, locus YOR290C, strain snf2, stronger effect = lower value 0.988 | S. cerevisiae deletion strains, locus YOR316C, strain cot1, stronger effect = lower value 0.977 | S. cerevisiae deletion strains, locus YPL051W, strain arl3, stronger effect = lower value 0.987 | S. cerevisiae deletion strains, locus YPL055C, strain LGE1, stronger effect = lower value 0.99 and 1.01 | S. cerevisiae deletion strains, locus YPL078C, strain atp4, stronger effect = lower value 0.992 | S. cerevisiae deletion strains, locus YPL106C, strain sse1, stronger effect = lower value 0.955 | S. cerevisiae deletion strains, locus YPL240C, strain hsp82, stronger effect = lower value 0.986 | S. cerevisiae deletion strains, locus YPL241C, strain CIN2, stronger effect = lower value 1 | S. cerevisiae deletion strains, locus YPL256C, strain CLN2, stronger effect = lower value 0.965 | S. cerevisiae deletion strains, locus YPR119W, strain clb2, stronger effect = lower value 0.989 | S. cerevisiae deletion strains, locus YPR141C, strain kar3, stronger effect = lower value 0.984 | S. cerevisiae deletion strains, locus YPR163C, strain tif3, stronger effect = lower value 0.977 | S. cerevisiae deletion strains, locus YPR167C, strain met16, stronger effect = lower value 0.983 | S. cerevisiae deletion strains, strain wtn01, stronger effect = lower value 0.987 | S. cerevisiae strains, strain wild type, stronger effect = lower value 1

From PubChem BioAssay AID1159580 (chemical genetic matrix, 2015)
